Seven compounds from PubChem BioAssay (NCI) can be followed below.

This is part of a sample that, as a whole, favours compounds with a hit. Of some 83,000 tested, about 20% had one in any assay.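 Plates (96-well) were seeded with cells, treated with compound at one concentration, and incubated for 48 hours before percent growth was determined.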 A number with no mark means an inactive call. Calls of active or inactive are those of the source. Rule for the calls: active = growth percent below 10; inactive = the rest.

Among the test systems are SR leukemia; RPMI-8226 leukemia; OVCAR-8 ovarian; OVCAR-5 ovarian; OVCAR-4 ovarian; SK-OV-3 ovarian; IGROV1 ovarian; OVCAR-3 ovarian; HS 578T breast; NCI/ADR-RES ovarian; T-47D breast; BT-549 breast; MDA-MB-435 melanoma; SW-620 colon; MCF7 breast; HCT-116 colon; HCC-2998 colon; KM12 colon.
Common to all, as to assay: NCI-60 one-dose screen, 48 h (100 = growth as untreated, 0 = no growth, -100 = all killed)
What all share (conditions): 10 µM unless noted

`O=c1ccc2c(ccc3ncccc32)o1`: the growth in the experiment on SR leukemia was 103%; in the experiment with RPMI-8226 leukemia, 112%; in the experiment on OVCAR-8 ovarian it was 105%; in the experiment on OVCAR-5 ovarian, 104%; with OVCAR-4 ovarian, 111%; in the experiment with SK-OV-3 ovarian, 104%. Also, the growth is 109% with IGROV1 ovarian; 108% in the experiment with OVCAR-3 ovarian; 108% in the experiment with HS 578T breast; 106% in the experiment with NCI/ADR-RES ovarian; 94.6% with T-47D breast; 116% in the experiment with BT-549 breast. For the same compound, the growth is 116% in the experiment on MDA-MB-435 melanoma; 115% in the experiment with SW-620 colon; 95.7% in the experiment on MCF7 breast; 113% in the experiment on HCT-116 colon; 107% in the experiment with HCC-2998 colon; 107% in the experiment on KM12 colon.
Turning to `Cc1ccc(C(F)(F)F)cc1N1CCN(C(=O)[C@H]2C[C@H]2c2ccc(C(F)(F)F)nc2)CC1`, the growth with SR leukemia was 76%; with RPMI-8226 leukemia, 66.1%; in the experiment on OVCAR-8 ovarian, 89.9%; in the experiment on OVCAR-5 ovarian, 85.6%; in the experiment on OVCAR-4 ovarian it was 92%; in the experiment on SK-OV-3 ovarian, 84.2%. The growth in the experiment with IGROV1 ovarian was 74.7%; with OVCAR-3 ovarian it was 93.4%; in the experiment with HS 578T breast it was 91.4%; in the experiment on NCI/ADR-RES ovarian, 91.6%; with T-47D breast it was 68.4%; with BT-549 breast, 88.2%. The growth with MDA-MB-435 melanoma is 103%; in the experiment with SW-620 colon it was 105%; with MCF7 breast, 91.2%; with HCT-116 colon, 93.4%; in the experiment with HCC-2998 colon, 101%; in the experiment on KM12 colon, 91.8%.
`COC(=O)c1sc(-c2ccc(C)cc2)cc1O`: the growth was 81.9% in the experiment on SR leukemia; 103% with RPMI-8226 leukemia; 117% in the experiment on OVCAR-8 ovarian; 112% with OVCAR-5 ovarian; 91.5% in the experiment on OVCAR-4 ovarian; 114% in the experiment on SK-OV-3 ovarian. Also, the growth in the experiment on IGROV1 ovarian was 100%; with OVCAR-3 ovarian, 99.6%; with HS 578T breast, 101%; in the experiment on NCI/ADR-RES ovarian, 99.8%; in the experiment on T-47D breast, 102%; in the experiment on BT-549 breast, 107%. In addition, the growth was 91.9% with MDA-MB-435 melanoma; 103% with SW-620 colon; 96.4% in the experiment with MCF7 breast; 96.6% in the experiment on HCT-116 colon; 94.7% in the experiment with HCC-2998 colon; 95.8% in the experiment on KM12 colon.
On to `CC/C(=C(/c1ccc(Cl)cc1)c1ccc(OCCN(CC)CC)cc1)c1ccc(OC)cc1`, for which the growth in the experiment with SR leukemia was -26% (active); in the experiment on RPMI-8226 leukemia it was -21.4% (active); in the experiment with OVCAR-8 ovarian, 60.4%; in the experiment with OVCAR-5 ovarian, 61.5%; in the experiment with OVCAR-4 ovarian, 70%; with SK-OV-3 ovarian, 89.8%. Moreover, the growth in the experiment with IGROV1 ovarian is 60.4%; in the experiment on OVCAR-3 ovarian, 65.8%; with HS 578T breast, 81.5%; in the experiment on NCI/ADR-RES ovarian, 69.7%; in the experiment with T-47D breast, 39.1%; in the experiment on BT-549 breast it was 67.7%. Moreover, the growth in the experiment on MDA-MB-435 melanoma was 69.1%; with SW-620 colon it was 40.2%; in the experiment with MCF7 breast it was 13.7%; in the experiment with HCT-116 colon it was 34.2%; with HCC-2998 colon, 54.7%; with KM12 colon it was 35.1%.
On to `O=C(O)/C=C/c1cn(-c2ccccc2)nc1-c1ccc(F)cc1`, for which the growth is 104% in the experiment on SR leukemia; 97.4% in the experiment on RPMI-8226 leukemia; 87.4% with OVCAR-8 ovarian; 88.8% in the experiment on OVCAR-5 ovarian; 99.1% in the experiment with OVCAR-4 ovarian; 87.8% with SK-OV-3 ovarian. The growth with IGROV1 ovarian is 91.6%; with OVCAR-3 ovarian, 96%; in the experiment with HS 578T breast, 83.4%; in the experiment with NCI/ADR-RES ovarian it was 90.4%; in the experiment on T-47D breast, 93.9%; with BT-549 breast, 90.7%. Besides, the growth is 105% in the experiment with MDA-MB-435 melanoma; 89.8% with SW-620 colon; 84% in the experiment with MCF7 breast; 82.5% in the experiment with HCT-116 colon; 103% with HCC-2998 colon; 90.4% in the experiment with KM12 colon.
For `CC1=NC(=S)NC(c2ccccc2)/C1=C1/CC(c2ccccc2O)NN1` (stereo unspecified), the growth is 97.8% in the experiment with SR leukemia; 97.7% in the experiment on RPMI-8226 leukemia; 96.6% with OVCAR-8 ovarian; 101% in the experiment on OVCAR-5 ovarian; 101% with OVCAR-4 ovarian; 98.2% in the experiment on SK-OV-3 ovarian. The growth in the experiment on IGROV1 ovarian was 93.2%; with OVCAR-3 ovarian, 109%; in the experiment with HS 578T breast it was 108%; in the experiment with NCI/ADR-RES ovarian it was 104%; in the experiment with T-47D breast it was 100%; with BT-549 breast it was 99.6%. The growth in the experiment on MDA-MB-435 melanoma is 103%; in the experiment on SW-620 colon it was 100%; in the experiment with MCF7 breast, 102%; with HCT-116 colon, 99.6%; in the experiment with HCC-2998 colon, 113%; in the experiment with KM12 colon it was 104%.
Turning to `CN(C)CC1C(=O)O[C@H]2[C@H]1CC/C(COC(=O)NCc1ccc(Cn3c(=O)sn(CCCI)c3=O)cc1)=C\CC[C@@]1(C)O[C@@H]21` (stereo partly specified), the growth was -28.6% (active) with SR leukemia; -29.7% (active) with RPMI-8226 leukemia; -68.2% (active) with OVCAR-8 ovarian; 105% with OVCAR-5 ovarian; 6.44% (active) with OVCAR-4 ovarian; 99.5% in the experiment on SK-OV-3 ovarian. The growth in the experiment on IGROV1 ovarian is -81.8% (active); in the experiment with OVCAR-3 ovarian, -96.4% (active); in the experiment with HS 578T breast it was 82.5%; in the experiment with NCI/ADR-RES ovarian, 98.8%; in the experiment on T-47D breast, -55.5% (active); with BT-549 breast it was 50.1%. Further, the growth was 20.5% in the experiment on MDA-MB-435 melanoma; -74.9% (active) with SW-620 colon; -55.4% (active) in the experiment with MCF7 breast; -73.2% (active) in the experiment on HCT-116 colon; 41% in the experiment with HCC-2998 colon; 105% with KM12 colon.
